Source: PubChem BioAssay AID463254 (National Center for Advancing Translational Sciences (NCATS), 2010)
The whole screen tested about 330,000 compounds, of which about 40 (0.01%) were called active. Entries that show only a call come without a potency. Calls follow the shape of the dose curve; as a rule, active = well fitted inhibition curve with a large enough effect; inconclusive = small, poorly fitted or top-dose-only effect, or effect the other way; inactive = flat fitted curve, though single readings scatter. The sample as a whole holds a higher share of actives than the screen did.

These compounds were tested against Ubiquitin carboxyl-terminal hydrolase 2 (Homo sapiens) (UniProt O75604) (assay: qHTS Assay for Inhibitors of Ubiquitin-specific Protease USP2a Using CHOP2 as the Reporter). Conditions: USP2 core, Ub-CHOP2 coupled fluorogenic reporter, 485/531; series mostly up to 38.3 µM.
Summary of the method: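 Cell-free coupled assay: 10nM USP2 core preincubated 30min RT with compound in Tris-HCl pH 8.0/CaCl2/CHAPS buffer, then 25nM Ub-CHOP2 and 25nM reporter substrate; fluorescence (Ex 485/Em 531) read after 60min RT, normalized to NEM inhibition, concentration-response curves fitted.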
Potency is read from the fitted curve at half-maximal effect.

Chain of Ubiquitin carboxyl-terminal hydrolase 2 (Homo sapiens) (O75604 whole entry, looked up): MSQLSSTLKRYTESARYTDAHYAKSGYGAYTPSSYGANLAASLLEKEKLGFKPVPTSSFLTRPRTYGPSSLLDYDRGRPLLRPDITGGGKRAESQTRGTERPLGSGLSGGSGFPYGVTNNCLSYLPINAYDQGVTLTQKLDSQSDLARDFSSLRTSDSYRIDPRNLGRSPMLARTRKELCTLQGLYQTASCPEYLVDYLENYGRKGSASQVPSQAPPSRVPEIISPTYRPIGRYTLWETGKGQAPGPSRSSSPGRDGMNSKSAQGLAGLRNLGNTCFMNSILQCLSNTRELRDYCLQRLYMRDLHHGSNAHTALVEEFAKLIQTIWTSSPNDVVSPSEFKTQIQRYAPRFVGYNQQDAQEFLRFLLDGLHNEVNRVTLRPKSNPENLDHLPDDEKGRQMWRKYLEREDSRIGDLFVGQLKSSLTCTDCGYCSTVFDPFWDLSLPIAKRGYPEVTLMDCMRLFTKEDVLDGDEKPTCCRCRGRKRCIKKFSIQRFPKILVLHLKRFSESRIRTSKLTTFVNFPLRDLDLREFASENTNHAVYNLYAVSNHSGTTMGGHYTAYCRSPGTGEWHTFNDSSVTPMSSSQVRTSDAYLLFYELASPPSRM

Row | SMILES | Potency | activity change, negative = inhibition
1 | CCN(CC)CCN1C(=O)C(=O)/C(=C(/O)c2cnn(-c3ccccc3)c2C)C1c1cccs1 (stereo unspecified) | – | inactive
2 | CC(C)Cc1nn2c(=O)cc(O)nc2s1 | – | inactive
3 | CN(C(=O)CCn1c(=S)oc2ccccc21)C1CCCCC1 | – | inactive
4 | Cc1ccc(NC(=O)Cn2cnc3c(OCc4ccccc4)ncnc32)cc1C | – | inactive
5 | NS(=O)(=O)c1ccc(NC(=S)NC(=O)c2cccnc2)cc1 | – | inactive
6 | Cc1ccc(-n2nc(C)c(C(=O)O)c2-n2cccc2)cc1 | – | inactive
7 | Cc1ccc(CN2CCN(Cc3ccccc3-c3ccco3)CC2CCO)o1 (stereo unspecified) | – | inactive
8 | Cc1cc(C)c(S(=O)(=O)N2CCOCC2)cc1C | – | inactive
9 | CS(=O)(=O)c1ccc(-c2nnn(CC(=O)Nc3ccc4c(c3)OCCO4)n2)cc1 | – | inactive
10 | CCn1c(SC(C)C(=O)Nc2ccc(N3CCOCC3)cc2)nnc1-c1ccco1 (stereo unspecified) | – | inactive
11 | Cc1ccc(CNC(=O)Cn2c(=O)c3sccc3n(Cc3cccc([N+](=O)[O-])c3)c2=O)cc1 | – | inactive
12 | Cc1cc(-c2n[nH]c(=S)n2/N=C/C(Br)=C/c2ccccc2)n[nH]1 | – | inactive
13 | COc1cccc(-c2nnc(NC(=O)c3ccc(S(=O)(=O)N(CC(C)C)CC(C)C)cc3)o2)c1 | – | inactive
14 | CC(C)c1ccc(-c2noc(C3CCCN(S(C)(=O)=O)C3)n2)cc1 (stereo unspecified) | – | inactive
15 | COc1ccc(OC)c(-n2cc3c(=O)n(C)c(=O)n(C)c3c2)c1 | – | inactive
16 | Cc1ccc(N(Cc2cc(=O)[nH]c3ccccc23)C(=O)CCl)cc1 | – | inactive
17 | C#CCOCCOCCOCCNc1nc(N2CCN(C(=O)C([C@@H](C)O)n3cc([C@@H](N)CCCCN)nn3)CC2)nc(N2CCN(C(=O)[C@H](CCCCN)n3cc(CN)nn3)CC2)n1 (stereo partly specified) | – | inactive
18 | CCOc1ccc(NC(=O)c2ccc(NC(=O)COC(=O)c3ccc(NC(=O)CC#N)cc3)cc2)cc1 | 7.94 µM (active) | –
19 | COc1cccc(/C=C(/CC(=O)Nc2ccc(N3CCOCC3)cc2)c2nc3ccccc3s2)c1 | – | inactive
20 | COc1cccc(CNC(=O)COc2cc(O)c3c(c2)OC(C)(C)CC3=O)c1 | – | inactive
21 | CCOC(=O)C(CC)/C(C)=N\NC(=O)c1cccc(C)c1 (stereo unspecified) | – | inactive
22 | Cc1ccc(O)c(/C=N/NC(=O)COc2ccc3c(C)cc(=O)oc3c2)c1 | – | inactive
23 | CCCCCN(C(=O)CCC(=O)OCC(=O)NCc1ccc(OC)cc1)c1c(N)n(CCCC)c(=O)[nH]c1=O | – | inactive

Row | SMILES | Potency | activity change, negative = inhibition
24 | CC(=O)c1ccc(NC(=O)C2CCCN2S(=O)(=O)c2cccs2)cc1 (stereo unspecified) | – | inactive
25 | Cn1nnnc1NCc1ccc(Cl)c(Cl)c1 | – | inactive
26 | O=C(Cc1csc(Nc2nc(=S)[nH]c3ccccc23)n1)NCCCN1CCN(c2cccc(Cl)c2)CC1 | – | inactive
27 | COc1ccc(C(=O)C2CCCN(C(=O)c3cc(C)on3)C2)cc1F (stereo unspecified) | – | inactive
28 | CCCOc1ccc(CN(CCO)CCO)cc1C(=O)OC | – | inactive
29 | COCc1ccc(C(=O)NC2CC(C)(C)Cc3c2cnn3-c2ccc(C)cc2)o1 (stereo unspecified) | – | inactive
30 | CCCCN=C(N)/C(C(=O)OCC)=C(\O)c1ccc(OC)cc1 | – | inactive
31 | O=C(COC(=O)c1ccc(F)cc1F)Nc1ncccn1 | – | inactive
32 | CSc1ncc(C(=O)Nc2ccc(C)cc2C)c(C)n1 | – | inactive
33 | C#CCOCCOCCOCCNc1nc(N2CCN(C(=O)CCCCCCCCCCNC(=O)Cn3cc(CCCCCN)nn3)CC2)nc(N2CCN(C(=O)CCCCCCCCCCNC(=O)[C@H](CO)n3cc(CCCSC)nn3)CC2)n1 | – | inactive
34 | CC(C)C1N=C2c3ccccc3N=C(SCC(=O)c3ccc(O)c(O)c3)N2C1=O (stereo unspecified) | – | inactive
35 | Cc1c(C)c(C)c(S(=O)(=O)NCCc2ccccn2)c(C)c1C | – | inactive
36 | COc1cccc(CC2(CO)CCN(Cc3cnc(-c4cccc(C)c4)nc3)CC2)c1 | – | inactive
37 | CN1C2CCC1/C(=C\c1ccccc1Cl)C(=O)/C2=C\c1ccccc1Cl | – | inactive
38 | CCC(C)NC(=O)C1CCC(=O)N1Cc1ccc(C)cc1 (stereo unspecified) | – | inactive
39 | CC(C)OC(=O)C(C#N)c1nc2ccccc2nc1N1CCN(Cc2ccc3c(c2)OCO3)CC1 (stereo unspecified) | – | inactive
40 | O=C(Oc1ccc([N+](=O)[O-])cc1)c1ccc(Cl)c(S(=O)(=O)N2CCCCC2)c1 | – | inactive
41 | CCC(C)[C@@H](C(=O)N1CCNCC1)n1cc(CCCCN)nn1 (stereo partly specified) | – | inactive
42 | COc1ccccc1CNC(=O)CCCNS(=O)(=O)c1cccc2nsnc12 | – | inactive
43 | COc1ccc(C(c2nnnn2C2CCCCC2)N2CCN(c3ccccc3F)CC2)cc1 (stereo unspecified) | – | inactive
44 | COc1ccccc1-n1c(C)nc2cc(C(=O)NCc3ccc4c(c3)OCO4)ccc21 | – | inactive
45 | CCOC(=O)C1(CCOc2ccccc2)CCN(Cc2ccc(C#CCCO)cc2)CC1 | – | inactive
46 | COc1ccc(Cl)cc1N(CC(=O)N1CCCCC1)S(C)(=O)=O | – | inactive
